Data as given in PubChem BioAssay (EPA / NIEHS).
Where a structure was tested more than once in an assay, its records may differ in their call. Active and inactive are the calls of the source. How the source made its calls: active means hit-call score of the fitted dose curve at least 0.9, where 1 is the maximum; inactive means score below 0.9.

assay: ATG_GATA_CIS: Attagene CIS-FACTORIAL HepG2 Assay for human GATA Binding Protein (AID 2282944); details: HepG2 GATA cis-element reporter, Attagene multiplex mRNA; actives raise or lower the signal
Method: ATG_CIS is a cell-based, multiplexed-readout assay that uses HepG2, a human liver cell line, with measurements taken at 24 hours after chemical dosing in a 24-well plate.ATG_GATA_CIS is one of 52 assay component(s) measured or calculated from the ATG_CIS assay. It is designed to make measurements of mRNA induction, a form of inducible reporter, as detected with fluorescence intensity signals by Reverse transcription polymerase chain reaction (RT-PCR) and Capillary electrophoresis technology.Data from the assay component ATG_GATA_CIS was analyzed into 1 assay endpoint. This assay endpoint, ATG_GATA_CIS, was analyzed with bidirectional fitting relative to DMSO as the negative control and baseline of activity. Using a type of inducible reporter, measures of mRNA for gain or loss-of-signal activity can be used to understand the reporter gene at the transcription factor-level as they relate to the gene GATA1. Furthermore, this assay endpoint can be referred to as a primary readout, because this assay has produced multiple assay endpoints where this one serves a reporter gene function. To generalize the intended target to other relatable targets, this assay endpoint is annotated to the dna binding intended target family, where the subfamily is GATA proteins.
Human liver HepG2 cells are transiently transfected with multiple reporter transcription units (MRTUs) in 6-well plates using FuGene 6 reagent (Roche; 3 ml FuGene/1 mg DNA). The MRTU constructs are regulated by a cis-regulating element (promoter). […] A major difference between the CIS and TRANS system is that in CIS activities of endogenous TFs are measured, whereas the TRANS assay evaluates changes in activities of exogenous, chimeric NR-Gal4 proteins. […] At the end of 24 hour incubation, total RNA was isolated using TriZol reagent (Invitrogen). The isolated RNA is then reverse-transcribed using oligo(dT) primer and Mo-MLV reverse transcriptase (Invitrogen) with DNAse I (Ambion) treatment for 30 min. The one-tenth of the produced cDNA was amplified by PCR using Taq DNA polymerase (Invitrogen) and two reporter sequence-specific primers. The PCR products were fluorescently labeled by primer extension with 6-arboxyfluorescein (6-FAM) 5'-labeled reporter sequence-specific primer (2 min at 95 C, 20 s at 68 C and 10 min at 72 C) and these products were digested with 5U of HpaI (New England Biolabs) for 2h at 37 C. The fragments were purified using Qiaquick PCR columns (Qiagen), analyzed on an ABI 3130xL genetic analyzer (Applied Biosystems) with peak positions identified by using a set of X-rhodamine (ROX)-labeled MapMarker1000 molecular weight standards (BioVentures). The raw capillary electrophoresis data was processed using Attagraph software (Attagene).

Question: For `CCCCCCCCOc1ccc(C(=O)c2ccccc2)c(O)c1`, which outcome is on record?
Answer: Its outcome is “inactive”.

Question: For `Cc1oc2c(NC(=O)c3c(Cl)cccc3Cl)cccc2c1C(C)(C)O`, which outcome is on record?
Answer: Its outcome is “inactive”.

Question: For `O=C1c2ccccc2C(=O)N1CCc1noc(-c2ccc(CN3CCCCCC3)s2)n1`, which outcome is on record?
Answer: The outcome was “inactive”.

Question: Which outcome does the source give for `CC(C)(c1cc(Br)c(O)c(Br)c1)c1cc(Br)c(O)c(Br)c1` here?
Answer: The outcome was “inactive”.

Question: And the AC50?
Answer: The AC50 was 58.1 µM (active).

Question: With `c1ccc(C[n+]2cccc3ccccc32)cc1` as the molecule, how does the outcome read?
Answer: The outcome was “inactive”.

Question: For `O=C1CCC(C2CCCCC2)CC1`, which outcome is on record?
Answer: Its outcome is “inactive”.

Question: And the AC50?
Answer: Its AC50 is 187 µM (active).

Question: Which AC50 does the source give for `CCCCOC(=O)c1ccc(O)cc1` here?
Answer: The AC50 was 164 µM (active).

Question: What about the outcome of the same molecule?
Answer: Its outcome is “inactive”.

Question: For `Cc1cc2c(cc1C(F)(F)F)N(C(=O)Nc1ccc(Oc3cccnc3C)nc1)CC2`, which outcome is on record?
Answer: The outcome was “inactive”.

Question: Which outcome does the source give for `CN(C[C@@H](CC[N+]12CCC(C3CCCCC3)(CC1)CC2)c1ccc(Cl)c(Cl)c1)C(=O)c1cc(C(F)(F)F)cc(C(F)(F)F)c1` here?
Answer: Its outcome is “inactive”.

Question: With `Cc1cccc2ccccc12` as the molecule, how does the outcome read?
Answer: Its outcome is “inactive”.

Question: With `Cc1cc(F)ccc1-c1cc(N2CC[C@@H](O)[C@H]2CO)ncc1N(C)C(=O)C(C)(C)c1cc(C(F)(F)F)cc(C(F)(F)F)c1` as the molecule, how does the outcome read?
Answer: The outcome was “inactive”.

Question: With `CC(O)CC(C)(C)O` (stereo not given) as the molecule, how does the outcome read?
Answer: The outcome was “inactive”.

Question: With `Oc1ccccc1` as the molecule, how does the outcome read?
Answer: Its outcome is “inactive”.

Question: Which outcome does the source give for `CC(=O)N1CCN(c2ccc(OC[C@H]3CO[C@](Cn4ccnc4)(c4ccc(Cl)cc4Cl)O3)cc2)CC1` here?
Answer: Its outcome is “inactive”.

Question: Which outcome does the source give for `CC/C(=C(/CC)c1ccc(O)cc1)c1ccc(O)cc1` here?
Answer: Its outcome is “inactive”.

Question: Which AC50 does the source give for `Cc1occc1C(=O)Nc1ccc(C(=O)N2CCC(F)(F)/C(=C\C(=O)N3CCC(N4CCCCC4)CC3)c3ccccc32)cc1` here?
Answer: Its AC50 is 46.7 µM (active).

Question: With `CC(C)(O)c1ccc(CNC(=O)c2cccnc2Oc2ccc3nonc3c2)cc1` as the molecule, how does the outcome read?
Answer: Its outcome is “inactive”.

Question: For `CC[C@H](NC(=O)c1cc(F)ccc1NS(=O)(=O)c1cccc2cccnc12)c1ccccc1`, which outcome is on record?
Answer: Its outcome is “inactive”.

Question: Which outcome does the source give for `CCN(CC)C(=O)c1cc(S(=O)(=O)Cc2ccccc2)c(N2CCC(c3ccccc3)CC2)cc1N(CC)CCN(C)C` here?
Answer: Its outcome is “inactive”.

Question: For `CN1C(=O)N(c2ccccc2Br)Cc2cnc(Nc3ccc4c(c3)OCC(CO)O4)nc21` (stereo not given), which outcome is on record?
Answer: The outcome was “inactive”.

Question: Which AC50 does the source give for `Clc1ccccc1C(c1ccccc1)(c1ccccc1)n1ccnc1` here?
Answer: The AC50 was 15.6 µM (active).

Question: With `CC[C@@H]1C[C@H](N(Cc2cc(C(F)(F)F)cc(C(F)(F)F)c2)C(C)=O)c2cc(C(F)(F)F)ccc2N1C(=O)OC(C)C` as the molecule, how does the outcome read?
Answer: The outcome was “inactive”.

Question: For `NCc1cccc(C2CCN(C(=O)c3ccc(C#Cc4ccccc4F)o3)CC2)c1`, which outcome is on record?
Answer: Its outcome is “inactive”.

Question: For `c1ccc2ccccc2c1`, which outcome is on record?
Answer: The outcome was “inactive”.

Question: With `CN(C)c1ccc(C(=C2C=CC(=[N+](C)C)C=C2)c2ccc(N(C)C)cc2)cc1` as the molecule, how does the outcome read?
Answer: Its outcome is “inactive”.

Question: With `Cc1ccc(C(C)C)cc1` as the molecule, how does the outcome read?
Answer: The outcome was “inactive”.

Question: For `Cc1cn([C@H]2C[C@H](N=[N+]=[N-])[C@@H](CO)O2)c(=O)[nH]c1=O`, which outcome is on record?
Answer: The outcome was “inactive”.

Question: Which outcome does the source give for `Cc1c2ccccc2c(C)c2c1ccc1ccccc12` here?
Answer: The outcome was “inactive”.

Question: With `CCCCCCCCOC(=O)c1cc(O)c(O)c(O)c1` as the molecule, how does the outcome read?
Answer: Its outcome is “inactive”.

Question: For `c1ccc2n[nH]nc2c1`, which outcome is on record?
Answer: The outcome was “inactive”.

Question: Which outcome does the source give for `CCO[Si](CCCNC(N)=O)(OCC)OCC` here?
Answer: The outcome was “inactive”.

Question: For `O=CCCCC=O`, which outcome is on record?
Answer: The outcome was “inactive”.

Question: With `CCCCCCCCN(C)CCCCCCCC` as the molecule, how does the outcome read?
Answer: Its outcome is “inactive”.

Question: For `O=C(Nc1ccc(Cl)cc1)Nc1ccc(Cl)c(Cl)c1`, which outcome is on record?
Answer: The outcome was “inactive”.

Question: Which outcome does the source give for `C[C@]12CC[C@@H]3c4ccc(O)cc4CC[C@H]3[C@@H]1CC[C@H]2O` here?
Answer: The outcome was “inactive”.

Question: Which outcome does the source give for `CN(C)C(=O)C1(N2CCCCC2)CCN(CC[C@@]2(c3ccc(Cl)c(Cl)c3)CN(C(=O)c3ccccc3)CCO2)CC1` here?
Answer: The outcome was “inactive”.

Question: For `CCCCCCCC[Si](OCC)(OCC)OCC`, which outcome is on record?
Answer: Its outcome is “inactive”.
